Out of some 300,000 compounds screened, about 37,000 (12%) were called active. What follows is part of a selection rich in actives, with near analogues and random picks from the rest. Unmarked numbers belong to inactive results. No stated cut-off is given here; in the data, active means max response mostly above about 13% (no sharp cut-off); inactive means mostly below about 14%.
Assay: Cycloheximide Counterscreen for Small Molecule Inhibitors of Shiga Toxin; further: read at 38.3 µM for the half of the compounds with a filed dose; 0% is about no effect
Conditions: cell reporter, cycloheximide protein synthesis inhibition counterscreen; stronger effect = higher value

| SMILES | max response |
| --- | --- |
| CC(=O)c1ccc(NC(=S)NC(=O)CC(C)C)cc1 | 9.98% |
| COc1ccccc1C(=O)Nc1ccc(NC(=O)c2ccco2)c(C)c1 | 10.8% |
| COC(=O)CC(=O)N1CCN(c2ccc(Cl)c(Cl)c2)CC1 | 0.736% |
| CCCC(=O)N1CCN(c2nnc(-c3ccc(C)cc3)c3ccccc23)CC1 | -7.1% |
| COC(=O)c1cc(Cl)c(NC(=O)c2ccco2)cc1OC | 3.33% |
| N#CCC(=O)N/N=C/c1cn(Cc2ccc3ccccc3c2)c2ccccc12 | 1.05% |
| CCOCc1nnc(NC(=O)CSc2ccc(C)cc2)s1 | -1.61% |
| CCCCN1C(=O)/C(=C2/Sc3ccc(Cl)cc3N2CC)SC1=S | -0.782% |
| CC(=O)Nc1ccc(/C=N/Nc2ccc(C(=O)c3c(C)cc4ccccn34)cc2[N+](=O)[O-])cc1 | 3.53% |
| O=C(NC(=S)Nc1ccc(S(=O)(=O)Nc2ncccn2)cc1)c1cccc(Br)c1 | 5.33% |
| COc1ccc(NS(=O)(=O)c2cccc3nsnc23)cc1Cl | -2.31% |
| O=C(/C=C/c1cccs1)c1cc(Cl)ccc1OC(=O)N1CCOCC1 | 23.9% (active) |
| CCOC(=O)c1c(CC(C)C)csc1/N=C/C1=C(O)CCCC1=O | -1.4% |
| CCC(=O)c1ccc(OCC(O)Cn2nc(C)c(C(C)=O)c2C)cc1 (centres undefined) | -6.71% |
| CC(Oc1ccc(F)cc1)C(=O)N1CCN(c2ncccn2)CC1 (centres undefined) | -2.63% |
| N#Cc1cccc(CN2CCC(=O)N(CCO)CC2)c1 | -1.61% |
| O=C(c1ccc2ccccc2n1)N1CCN(c2ccccc2Cl)CC1 | 25.6% (active) |
| COc1ccc(CC(=O)Nc2c(C(N)=O)oc3ccccc23)cc1 | -1.28% |
| CSc1nnc(CNC(=O)c2ccccc2)n1-c1ccc(F)cc1 | -2.44% |
| O=C(Nc1ccc2c(c1)OCCO2)c1ccc(Cl)c(S(=O)(=O)N2CCCCC2)c1 | 45.3% (active) |
| Cc1ccccc1/C=C\c1nc(O)c([N+](=O)[O-])c(=O)[nH]1 | -5.68% |
| O=S(=O)(Cc1nnnn1-c1ccc(Br)cc1)c1ccc(F)cc1 | -2.53% |
| COc1cccc(C(=O)NNS(=O)(=O)c2ccc(F)cc2)c1 | 11.3% |
| O=C(O)c1ccc(Cn2c(=S)[nH]c3cc(Cl)ccc3c2=O)cc1 | -2.92% |

Source: PubChem BioAssay AID2314 (National Center for Advancing Translational Sciences (NCATS), 2010)
